From PubChem BioAssay
Sampled rows, rich in hits. Any-hit rate of the full collection: about 8.2%.
KB-3-1 tox: qHTS assay for MDR1-selective chemotherapeutics: Primary screen using the parental adenocarcinoma cell KB-3-1 | Potency, µM (top dose mostly 46.1 µM), usual class: cytotoxic | AID 1347075, 2019 | hit rate 1.4% among 400,000 | KB-3-1 viability, CellTiter-Glo ATP luminescence, 72 h; also: % is scaled to controls: 0 for no effect and ±100 for the full control effect; nearly all actives have a fitted effect of over 60% in size
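Screening of KB-3-1 cells (DMEM, 10% FBS, phenol-red free) ran from lowest to highest compound concentration; after 72 h at 37 °C viability was read luminescently and curves fitted.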
SW480 rereplic: A quantitative high throughput screen for small molecules that induce DNA re-replication in SW480 colon adenocarcinoma cells. SW480 DNA re-replication, Hoechst DNA content imaging, 48 h. Potency, µM (titrated, usually from 46.1 µM), for inactives: at the highest dose re-replication activation, most hits filed as activators. hit rate 1.8% among 340,000. AID 624297, 2012; also: % of control where 0% means no effect; nearly all actives have a fitted effect of over 55% in size
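Hoechst fluorescence of nuclei (405 nm excitation, 500-530 nm emission) measured by plate-scanning imager after 48 hr compound exposure at 37 C; re-replication scored as increased number of nuclei with elevated intensity.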
KB-V1 MDR tox: qHTS assay for MDR1-selective chemotherapeutics: Primary screen using the drug-selected MDR subline cells KB-V1; KB-V1 MDR cells viability, CellTiter-Glo, 72 h; Potency, µM (doses to about 46.1 µM), usual class: cytotoxic; hit rate 3.4% among 400,000; AID 1347076, 2019; also: % is scaled to controls: 0 for no effect and ±100 for the full control effect; nearly all actives have a fitted effect of over 60% in size
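Luminescent ATP read-out (CellTiter-Glo, 10 min) measures survival of drug-selected KB-V1 MDR cells after 72 h, 37 degrees C compound exposure. Medium: phenol-red-free DMEM, 10% FBS. Values from fitted concentration-response curves.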
MCF10A rerep: A quantitative high throughput screen for small molecules that induce DNA re-replication in MCF 10a normal breast cells; hit rate 2.9% among 350,000; MCF 10A DNA re-replication, Hoechst nuclear intensity, 48 h; Potency, µM (top dose mostly 46.1 µM), without a hit: at the highest dose activity, positive = re-replication, most hits filed as activators; also: % of control where 0% means no effect; nearly all actives have a fitted effect of over 50% in size
ELG1 DNA repair: qHTS screen for small molecules that inhibit ELG1-dependent DNA repair in human embryonic kidney (HEK293T) cells expressing luciferase-tagged ELG1. HEK293T ELG1-luciferase reporter, luminescence, 16 h; DNA damage induced by 5-fluorouridine. Potency, µM (highest dose often 46.1 µM), for inactives: at the top dose activity change, negative = inhibition, usual class: inhibitors. hit rate 2.3% among 330,000. AID 504467, 2011; also: % is scaled to controls: 0 for no effect and ±100 for the full control effect; nearly all actives have a fitted effect of over 55% in size
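Luminescence from the luciferase reporter, measured 30 min after ONE-Glo reagent at room temperature, was the read-out. Beforehand, 2,000 cells per well were exposed for 16 hr at 37 °C to 5-fluorouridine together with compound or vehicle.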
* hit, by the source's call; i = inactive; u = inconclusive; x = no result shown; ! = a repeat was not active; [ ] = remark or other dose. Calls follow the shape of the dose curve; as a rule, active = well fitted curve in the direction sought with a large enough effect; inconclusive = small, poorly fitted or top-dose-only effect, or another doubt; inactive = no such curve, though single readings can be large; an effect the other way counts as inactive or inconclusive. Potency is read from the fitted curve at half-maximal effect.

SMILES	KB-3-1 tox	SW480 rereplic	KB-V1 MDR tox	MCF10A rerep	ELG1 DNA repair
CC(C)CNC(=O)C1(C)CCCN1C(=O)C(C)(C)Oc1ccc(Cl)cc1 (stereo not drawn)	i	x	i	x	x
Cc1[nH]c2ccc(C(=O)NC3CCC(C)CC3)cc2c1C (stereo not drawn)	i	9%	i	-5%	u
Cc1cccc(N2CCN(S(=O)(=O)c3cc(-c4cc(C)no4)ccc3C)CC2C)c1 (stereo not drawn)	u	10µM*	u	3.3µM*	u
CN(Cc1cccnc1)C(=O)c1cc(COc2ccc3c(c2)CCCC3)on1	u	1%	u	-1%	u
O=C(Nc1nc(-c2ccccc2)cs1)c1cccc([N+](=O)[O-])c1	i	-2%	23µM*	u	-1%
Cc1ccnn1CC(=O)N/N=C/c1ccc([N+](=O)[O-])s1	u	u	i	12%	13µM*
CSc1ccc(CN2CCC(C)(Oc3ccc(C(C)=O)cc3)C2)cc1 (stereo not drawn)	i	x	i	x	x
CCCCC(=O)N(C)c1c(CC)nc2c(OCC=C(C)C)cccn12	i	x	i	x	x
COc1ccc(CCNC(=O)COC(=O)c2cc(Cl)nc(Cl)c2)cc1	u	-10%	i	6%	18%
Cc1ccc(S(=O)(=O)Nc2ccc(C(=O)Nc3ccncc3)cc2)cc1	i	3.3µM*	i	15%	u
COc1ccc(/C=C2\SC(N3CCc4ccccc4C3)=NC2=O)cc1OC	u	69%	12µM*	3.7µM*	-25%
CCOn1c(=O)c(-c2cc3ccccc3o2)[n+]([O-])c2ccccc21	i	-40%	i	2%[9.22 µM]	u
CSc1nc(NCC(C)C)c2c3c(sc2n1)CN(C)CC3	i	6%	18µM*	15%	-13%
CCC1CCCCN1C(=O)c1cc(COc2ccc(-n3cncn3)cc2)on1 (stereo not drawn)	18µM*	-15%	13µM*	-5%	-2%
NC(=O)c1ncn([C@@H]2O[C@H](CNCc3c(OCc4ccccc4F)ccc4ccccc34)[C@@H](O)[C@H]2O)n1	i	-4%	i	-5%	x
Cc1ccc(-n2nc(C(=O)NC(C)C)c(=O)n(C)c2=O)cc1	i	x	i	x	x
CCN(CC)c1ccc(C(=C2C=CC(=[N+](CC)CC)C=C2)c2ccc(S(=O)(=O)O)cc2S(=O)(=O)[O-])cc1	12µM*	-4%	u	-4%	x
Cc1ccc(C(=O)N/C(=C/c2ccc(Cl)cc2)C(=O)N2CCOCC2)cc1	i	0%	i	22%	u
c1ccc2c(c1)nnn2Cn1nnc2ccccc21	i	x	i	x	x
CCOC(=O)c1[nH]c(CSc2nnc(-c3ccc(OC)cc3)o2)c(C(=O)OCC)c1C	i	9%	u	16µM*	u
CCC(C(=O)NC1CCCC1)N(Cc1ccco1)C(=O)Cn1nnc(-c2ccc(C)cc2)n1 (stereo not drawn)	i	-2%	i	2%	u
COc1ccc(C)cc1NC(=O)CN1c2ccccc2S(=O)(=O)c2ccccc21	i	x	i	x	x
CCOC(=O)c1sc(NC(C)=O)nc1-c1ccccc1	i	-1%	i	-3%	-11%
COc1ccc(C)cc1NC(=O)c1nnn(Cc2cccc(F)c2)c1N	u	20%	i	27%	-5%
FC(F)Oc1ccc(NC(=S)NNc2ccnc3cc(Cl)ccc23)cc1	16µM*	12µM*	u	u	2%
SMILES	KB-3-1 tox	SW480 rereplic	KB-V1 MDR tox	MCF10A rerep	ELG1 DNA repair
Cc1cc(Br)cn2c(Cc3ccccc3)c(-c3ccc(F)cc3)nc12	i	x	i	x	x
Cc1ccc(-c2cc3ncc(C(=O)c4cc([N+](=O)[O-])ccc4O)cn3n2)cc1	16µM*	x	i	x	x
Cc1ccc(Cn2cc(CN3CC(N4CCN(C5CCN(C)CC5)CC4)CS3(=O)=O)nn2)cc1 (stereo not drawn)	i	x	i	x	x
Cc1noc(C)c1-c1ccc(C(=O)NCc2cccnc2)c2occc12	i	x	i	x	x
COc1ccccc1C1CC(=O)Nc2cc(C)c(C)cc21 (stereo not drawn)	16µM*	21µM*	9.2µM*	15%	u
Cc1ccccc1C(=O)NC(CC(C)C)C(=O)NCC(C)(C)N1CCOCC1 (stereo not drawn)	i	-6%	23µM*	-1%	13%
CC(C(=O)Nc1ccccc1)N1CCN(c2ccccn2)CC1 (stereo not drawn)	i	6%	i	-16%	7%
Cc1cccc(NC(=O)COC(=O)c2cc3ccccc3oc2=O)c1	i	21µM*	i	0.65µM*	-6%
COc1ccc(NC(=O)c2ccc(Cl)c(S(=O)(=O)N3CCc4ccccc4C3)c2)cn1	i	-2%	4.6µM*	u	u
COc1ccc2[nH]c(S(=O)Cc3ncc(C)c(OC)c3C)nc2n1 (stereo not drawn)	x	-2%	x	u	x
COc1ccc(NC(=O)COC(=O)C(NC(=O)c2ccc(C)cc2)C(C)C)cn1 (stereo not drawn)	i	-6%	15µM*	-8%	u
CC(C)CCN1CC(O)=C(c2nc3ccccc3[nH]2)C1=N	i	17%	10µM*	23%	u
COc1ccc2c(c1)[C@@H]1[C@H](CO2)[C@H](c2ccccc2)[C@]2(C)C(=O)Nc3ccc(C)cc3C(=O)N12	u	11%	u	1%	u
CN(C)c1ccc(C=c2c3ccccc3n3c2c2ccccc2[n+]3C)cc1	5.2µM*	13µM*	u	u	x
Nc1ccc(N=Nc2ccccc2)c(N)n1	i	-25%	u	5%	u
OC(CNC1CCCC1)COc1ccc(-c2ccccc2)cc1 (stereo not drawn)	21µM*	u	u	u	7%
Cc1ccc(CN(Cc2cc3cc(C)ccc3[nH]c2=O)Cc2nnnn2Cc2ccccc2)cc1	u	x	i	x	x
